Shn3 3UTR inh: reduction of Shn3 3'UTR firefly luciferase signal, primary screen, Schnurri-3 inhibitor project, cell-based, Clone20 osteoblasts, set 2; actives 0.52% (n = 360,000); inhibition, % at 12.5 µM; Clone20 osteoblast Shn3 3'UTR firefly luciferase, 24 h; AID 588674, 2011;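 active = mean inhibition of at least 75% with every replicate also reaching 75%; inconclusive = mean inhibition at least 75% but some replicate below; inactive = mean inhibition below 75%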
MITF TRPM1 inh: inhibitors of MITF-dependent TRPM1 promoter reporter, primary screen, cell-based, SK-MEL-5, single point, luciferase; inhibition, % at 12.5 µM; AID 488899, 2010; actives 0.83% (n = 330,000); SK-MEL-5 TRPM1 promoter luciferase, 24 h;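 active = mean inhibition across replicates of 60% or more, whatever share of single replicates reaches that level; inconclusive = some that reach 60%, reason not given; inactive = mean inhibition across replicates below 60%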
PAX8 inh HTS: inhibitors of PAX8-driven TPO luciferase reporter, primary screen, RMG-I cells, single concentration; SteadyGlo, 24 h; inhibition, % at 12.6 µM; actives 1.2% (n = 360,000);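 active = mean replicate inhibition at least 60% with every replicate also reaching 60%; inconclusive = only one of the two criteria is met; inactive = mean below 60% and not all replicates reaching 60%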;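 note: luciferase light reporting Pax8 driven TPO promoter activity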
Peg3 promoter: Peg3 promoter-driven luciferase inhibitors, primary screen, cell-based, HeLa, luciferase luminescence; HeLa PEG-Prom luciferase reporter, overnight; inhibition, % at 20 µM; actives 1.7% (n = 360,000); AID 588405, 2011;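 active = inhibition of at least 50% at 20 µM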
ABHD5 PLIN5 PPI: ABHD5-PLIN5 interaction inhibitors, primary screen, cell lysate, split luciferase complementation, luminescence. actives 0.78% (n = 360,000). Split G. princeps luciferase complementation, 4 h. AID 602281, 2012. Perilipin-5 (Homo sapiens) + 1-acylglycerol-3-phosphate O-acyltransferase ABHD5 (Homo …. inhibition, % at 4 µM;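 active = inhibition above the mean inhibition across every tested compound plus 3 SD, cut at about 22% in these data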
Target sequence (Q00G26 whole entry, looked up): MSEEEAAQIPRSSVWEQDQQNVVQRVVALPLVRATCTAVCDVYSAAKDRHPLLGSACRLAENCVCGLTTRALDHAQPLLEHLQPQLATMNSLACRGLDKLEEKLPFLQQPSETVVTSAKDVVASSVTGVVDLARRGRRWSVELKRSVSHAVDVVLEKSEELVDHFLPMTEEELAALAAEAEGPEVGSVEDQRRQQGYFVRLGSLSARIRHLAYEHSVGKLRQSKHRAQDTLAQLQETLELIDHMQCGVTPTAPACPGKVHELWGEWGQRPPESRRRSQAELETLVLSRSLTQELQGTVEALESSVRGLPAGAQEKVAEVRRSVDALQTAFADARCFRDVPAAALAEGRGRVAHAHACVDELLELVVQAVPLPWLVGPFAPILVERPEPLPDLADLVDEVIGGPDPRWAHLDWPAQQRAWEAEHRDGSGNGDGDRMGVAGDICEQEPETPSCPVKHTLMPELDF
Target sequence (Q8WTS1 whole entry, looked up): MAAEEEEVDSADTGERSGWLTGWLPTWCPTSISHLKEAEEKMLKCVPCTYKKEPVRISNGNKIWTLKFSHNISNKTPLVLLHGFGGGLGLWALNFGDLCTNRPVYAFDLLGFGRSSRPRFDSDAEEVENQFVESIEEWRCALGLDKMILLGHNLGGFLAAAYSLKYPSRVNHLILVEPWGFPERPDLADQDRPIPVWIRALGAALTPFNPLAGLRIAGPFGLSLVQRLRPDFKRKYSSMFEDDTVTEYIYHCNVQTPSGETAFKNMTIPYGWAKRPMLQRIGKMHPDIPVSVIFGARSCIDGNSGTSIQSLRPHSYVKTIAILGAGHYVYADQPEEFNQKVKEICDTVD
EWS-Fli inh: EWS/Fli-driven NR0B1 reporter inhibitors, primary screen, A673 cells, NR0B1 luciferase, luminescence, MLPCN library. actives 0.67% (n = 350,000). viability-normalised. inhibition, % at 12.6 µM;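 active = mean inhibition of at least 50% after viability correction, with every replicate also passing that limit; inconclusive = mean reaches 50% but only one of two replicates passes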;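 note: firefly luciferase signal divided by Alamar Blue viability fluorescence both relative to DMSO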
Hits are given with their value; ! = not confirmed by another sample. Most compounds without a hit are left out; they make up all but 3% or so of the library.

How did Cc1ccc(C(NC(=O)N2CCCCC2)=C(Cl)Cl)cc1F do in these assays?
Shn3 3UTR inh: inactive; MITF TRPM1 inh: inactive; PAX8 inh HTS: inconclusive; Peg3 promoter: 53; ABHD5 PLIN5 PPI: inactive; EWS-Fli inh: inactive

What do the screens show for `O=C(C[C@H]1C[C@@H]2c3cc(NC(=O)Nc4ccc(C(F)(F)F)cc4)ccc3O[C@@H]2[C@@H](CO)O1)NCCc1ccccc1`?
PAX8 inh HTS: 99; EWS-Fli inh: inactive

How did C#CCOCCOCCOCCNc1nc(N2CCOCC2)nc(N2CCN(C(=O)CCCCCCCCCCNC(=O)[C@@H]([C@H](C)O)n3cc(C)nn3)CC2)n1 do in these assays?
Shn3 3UTR inh: inactive; MITF TRPM1 inh: inactive; PAX8 inh HTS: inactive; Peg3 promoter: inactive; ABHD5 PLIN5 PPI: inactive; EWS-Fli inh: inactive

How did COC(=O)C[C@H]1CC[C@@H]2[C@H](COc3ccc(NC(=O)Nc4ccc(C)cc4)cc3C(=O)N2C)O1 do in these assays?
PAX8 inh HTS: inactive; EWS-Fli inh: inactive

What do the screens show for `CN1CCN(Cc2nc3ccccc3c(=O)n2Cc2nc(-c3ccc4ccccc4c3)cs2)CC1`?
Shn3 3UTR inh: 93!; MITF TRPM1 inh: 88; PAX8 inh HTS: inactive; Peg3 promoter: 105; ABHD5 PLIN5 PPI: inactive; EWS-Fli inh: inactive

How did O=C(Nc1ccc(Cl)cc1)Nc1ccc(N2CCCC2)c(S(=O)(=O)Nc2ccccc2Cl)c1 do in these assays?
Shn3 3UTR inh: 97; MITF TRPM1 inh: 71; PAX8 inh HTS: 101; Peg3 promoter: inactive; ABHD5 PLIN5 PPI: inactive

What do the screens show for `COc1ccccc1C#Cc1ccc([C@H]2[C@@H](CO)N(C(=O)C3CCCC3)[C@H]2C#N)cc1`?
EWS-Fli inh: inactive

What do the screens show for `CC1=CC(C)(C)N(S(=O)(=O)c2ccc(C)cc2)c2ccccc21`?
Shn3 3UTR inh: inactive; MITF TRPM1 inh: inactive; Peg3 promoter: inactive; ABHD5 PLIN5 PPI: inactive

Results for O=S(=O)(Nc1cccc2ccccc12)c1ccccc1 ?
Shn3 3UTR inh: inactive; MITF TRPM1 inh: inactive; PAX8 inh HTS: inactive; Peg3 promoter: inactive; ABHD5 PLIN5 PPI: inactive; EWS-Fli inh: inactive

How did CC(C)(C)OC(=O)NCc1ccc(NC(=O)c2nc[nH]c2C(=O)NCCN(CCNC(=O)c2[nH]cnc2C(=O)Nc2ccc(CNC(=O)OC(C)(C)C)cc2)CCNC(=O)c2[nH]cnc2C(=O)Nc2ccc(CNC(=O)OC(C)(C)C)cc2)cc1 do in these assays?
Shn3 3UTR inh: inactive; MITF TRPM1 inh: inactive; PAX8 inh HTS: inactive; Peg3 promoter: inactive; ABHD5 PLIN5 PPI: inactive; EWS-Fli inh: inactive

How did O=c1cc(O)c2sc(Nc3ccc(Cl)c(F)c3)nc2[nH]1 do in these assays?
Shn3 3UTR inh: inactive; MITF TRPM1 inh: inactive; PAX8 inh HTS: 70; Peg3 promoter: inactive; ABHD5 PLIN5 PPI: inactive; EWS-Fli inh: inactive

How did COC(=O)c1ccc(CN(c2ccc(C(=O)O)c(O)c2)S(=O)(=O)c2ccc(Cl)c([N+](=O)[O-])c2)cc1 do in these assays?
Shn3 3UTR inh: inactive; MITF TRPM1 inh: inactive; PAX8 inh HTS: inactive; Peg3 promoter: 55; ABHD5 PLIN5 PPI: inactive; EWS-Fli inh: inactive

Results for CS(=O)(=O)Nc1cccc2cccnc12 ?
Shn3 3UTR inh: inactive; MITF TRPM1 inh: inactive; Peg3 promoter: inactive; ABHD5 PLIN5 PPI: inactive

What do the screens show for `Cc1cc(SCC(=O)N/N=C/c2ccc(O)c(O)c2)nc2ccccc12`?
Shn3 3UTR inh: inactive; MITF TRPM1 inh: inactive; PAX8 inh HTS: inactive; Peg3 promoter: inactive; ABHD5 PLIN5 PPI: inactive; EWS-Fli inh: inactive

Results for C#CCOCCOCCOCCNc1nc(N2CCN(C(=O)CCCCCCCCCCNC(=O)Cn3cc(CCCCCN)nn3)CC2)nc(N2CCN(C(=O)CCCCCCCCCCNC(=O)[C@H]([C@@H](C)CC)n3cc(CCCCCN)nn3)CC2)n1 ?
Shn3 3UTR inh: inactive; MITF TRPM1 inh: 97; Peg3 promoter: 96; ABHD5 PLIN5 PPI: 34

What do the screens show for `COc1ccc(S(=O)(=O)N(C)C[C@@H]2OCCCC[C@@H](C)Oc3ccc(NC(=O)Nc4ccc5c(c4)OCO5)cc3C(=O)N([C@@H](C)CO)C[C@@H]2C)cc1`?
PAX8 inh HTS: inactive; EWS-Fli inh: inactive

Results for C[C@H]1CCCCO[C@H](CN(C)S(=O)(=O)c2ccc(Cl)cc2)[C@@H](C)CN([C@@H](C)CO)C(=O)c2cc(NS(=O)(=O)c3ccc(F)cc3)ccc2O1 ?
PAX8 inh HTS: 86; EWS-Fli inh: inactive

How did CCOC(=O)c1c(-c2ccccc2)oc2ccc(OCC(O)CN(C)C)cc12 (stereo not drawn) do in these assays?
Shn3 3UTR inh: inactive; MITF TRPM1 inh: inactive; PAX8 inh HTS: inactive; Peg3 promoter: 105; ABHD5 PLIN5 PPI: inactive

How did COc1cc(C(C)=O)ccc1OCC(=O)Nc1ccc(C)c(S(=O)(=O)N2CCCCCC2)c1 do in these assays?
Shn3 3UTR inh: inactive; MITF TRPM1 inh: inactive; PAX8 inh HTS: inactive; Peg3 promoter: 55; ABHD5 PLIN5 PPI: inactive; EWS-Fli inh: inactive

How did COc1cccc(/C=C2/SC(=S)N(CCCC(=O)Nc3ccc(O)cc3)C2=O)c1 do in these assays?
Shn3 3UTR inh: inactive; MITF TRPM1 inh: inactive; Peg3 promoter: 99; ABHD5 PLIN5 PPI: inactive; EWS-Fli inh: inactive

Results for O=C(c1ccncc1)N1CCN(c2cc(-c3ccccc3)nc3cc(-c4cccc(Cl)c4)nn23)CC1 ?
Shn3 3UTR inh: inactive; PAX8 inh HTS: 68; Peg3 promoter: inactive; ABHD5 PLIN5 PPI: inactive; EWS-Fli inh: inactive

Results for CN(C)CCNC(=O)c1cc2c(s1)-c1ccc(Cl)cc1SC2 ?
Shn3 3UTR inh: inactive; MITF TRPM1 inh: 100; PAX8 inh HTS: 93; Peg3 promoter: 110; ABHD5 PLIN5 PPI: inactive; EWS-Fli inh: inactive

What do the screens show for `CNC[C@H]1Oc2ccc(NC(=O)Cn3cnnn3)cc2C(=O)N([C@@H](C)CO)C[C@@H]1C`?
EWS-Fli inh: inactive

Results for O=C1c2c(O)ccc(O)c2C(=O)c2c(NCCNCCO)ccc(NCCNCCO)c21 ?
Shn3 3UTR inh: 93; MITF TRPM1 inh: 95; PAX8 inh HTS: 106!; Peg3 promoter: 100; ABHD5 PLIN5 PPI: inactive; EWS-Fli inh: inactive

What do the screens show for `Clc1ccc2nc(-c3cccc(SC4CCCCC4)c3)c(NCc3ccccc3)n2c1`?
Shn3 3UTR inh: inactive; MITF TRPM1 inh: inactive; PAX8 inh HTS: inactive; Peg3 promoter: inactive; ABHD5 PLIN5 PPI: inactive; EWS-Fli inh: inactive

What do the screens show for `COC(=O)C(CC#Cc1ccc2c(c1)[C@]1(C(=O)N2)[C@H](C(=O)NC[C@H](O)c2ccccc2)[C@H]2C(=O)O[C@H](c3ccccc3)[C@H](c3ccccc3)N2[C@@H]1c1ccccc1OCCO)C(=O)OC`?
PAX8 inh HTS: 101; EWS-Fli inh: 71

What do the screens show for `O=C(c1ccco1)N1CCN(c2ncnc3scc(-c4cccs4)c23)CC1`?
Shn3 3UTR inh: inactive; MITF TRPM1 inh: inactive; Peg3 promoter: 53; ABHD5 PLIN5 PPI: inactive; EWS-Fli inh: inactive

Results for COc1cccc(CNC(=O)C[C@H]2C=C[C@H](NC(=O)C3CCOCC3)[C@@H](CO)O2)c1 ?
PAX8 inh HTS: inactive; EWS-Fli inh: inactive

How did O=C(CC(=O)c1cc(Cl)ccc1O)c1ccccc1 do in these assays?
Shn3 3UTR inh: inactive; MITF TRPM1 inh: inactive; Peg3 promoter: inactive; ABHD5 PLIN5 PPI: inactive; EWS-Fli inh: inactive
